From PubChem BioAssay (NCI)
The panel holds about 79,000 compounds, 15% with a hit somewhere; the sample as a whole holds those more often. Activity calls are given as the source filed them. No stated cut-off is given here; in the data, active means growth inhibition above about 70%; inactive means the rest.

How the values were obtained:
[1] = NCI Yeast Anticancer Drug Screen. Data for the rad52 strain (AID 147);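 further: 0% = growth of vehicle-treated control cultures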; details: S. cerevisiae rad52 mutant growth inhibition, stronger effect = higher value
Outline: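 Measured: yeast growth inhibition. System: strain with a defined DNA damage repair alteration. Reference: vehicle-treated control cultures.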

[2] = NCI Yeast Anticancer Drug Screen. Data for the wt1 strain (AID 149);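 further: 0% = growth of vehicle-treated wt1 cultures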; details: S. cerevisiae wt1 strain (SPY 50644) growth inhibition, stronger effect = higher value
Outline: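 Using yeast strain wt1, compound-induced growth inhibition was determined against vehicle-treated cultures.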

[3] = NCI Yeast Anticancer Drug Screen. Data for the rad50EPP+ strain (AID 151);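 further: 0% = growth of vehicle-treated control cultures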; details: S. cerevisiae rad50 mutant strain, stronger effect = higher value
Outline: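 One strain with a rad50 alteration (rad50EPP+) was compound-treated, its growth then compared to that of vehicle controls.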

[4] = NCI Yeast Anticancer Drug Screen. Data for the rad50 strain (AID 155);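 further: 0% = growth of vehicle-only cultures of the same strain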; details: S. cerevisiae rad50 strain growth inhibition, stronger effect = higher value
Outline: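 Relative growth inhibition (compound vs vehicle) was measured in yeast with a defined repair-gene alteration.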

[5] = NCI Yeast Anticancer Drug Screen. Data for the mec2-1 strain (AID 157); details: S. cerevisiae mec2-1 strain, stronger effect = higher value
Outline: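 Test agents were screened against the mec2-1 yeast strain, with defined DNA repair or cell cycle alteration. Growth was scored as inhibition against vehicle-only controls.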

[6] = NCI Yeast Anticancer Drug Screen. Data for the rad14 strain (AID 159);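 further: 0% = growth of vehicle-treated control cultures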; details: S. cerevisiae rad14 strain growth inhibition, stronger effect = higher value
Outline: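 Screen for anticancer potential: a yeast strain altered in DNA damage repair is grown with compound, and reduced growth is quantified against vehicle controls.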

[7] = NCI Yeast Anticancer Drug Screen. Data for the sgs1 mgt1 strain (AID 161);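 further: 0% = growth of cultures given vehicle only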; details: S. cerevisiae sgs1 mgt1 strain, stronger effect = higher value
Outline: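 Mutant yeast exposed to compound; growth scored against vehicle-only wells.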

[8] = NCI Yeast Anticancer Drug Screen. Data for the CLN2oe strain (AID 163);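 further: 0% = growth of vehicle-only control cultures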; details: S. cerevisiae CLN2oe strain, stronger effect = higher value
Outline: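 Here, growth inhibition in a cell-cycle-altered yeast strain after compound exposure was quantified against vehicle control growth.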

[9] = NCI Yeast Anticancer Drug Screen. Data for the cln2 rad14 strain (AID 165);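 further: 0% = growth equal to vehicle treated cultures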; details: S. cerevisiae cln2 rad14 strain, stronger effect = higher value
Outline: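 Growth of compound-exposed yeast (cln2 rad14 genotype) measured and expressed as inhibition relative to vehicle.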

[10] = NCI Yeast Anticancer Drug Screen. Data for the bub3 strain (AID 167); details: S. cerevisiae bub3 mutant strain, stronger effect = higher value
Outline: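 Screening used yeast with an engineered genetic alteration affecting cell cycle control. Compound-exposed cultures were compared with vehicle cultures, and reduced growth was taken as inhibition.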

[11] = NCI Yeast Anticancer Drug Screen. Data for the wt2 strain (AID 169);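 further: 0% = growth of vehicle-treated yeast cultures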; details: S. cerevisiae wt2 strain growth inhibition, stronger effect = higher value
Outline: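 Genetically defined yeast strains from a DNA-repair/cell-cycle panel were used. Compound-exposed yeast growth was measured, and the inhibition was calculated relative to vehicle treatment.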

[12] = NCI Yeast Anticancer Drug Screen. Data for the mlh1 strain (AID 171);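 further: 0% = growth of vehicle-treated control cultures of the same strain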; details: S. cerevisiae mlh1 strain growth inhibition, stronger effect = higher value
Outline: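 Here the genetically defined yeast mutant is grown with each compound, and the extent to which its growth falls below that of vehicle-exposed cells is reported.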

[13] = NCI Yeast Anticancer Drug Screen. Data for the sgs1 strain (AID 173);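 further: 0% = growth of vehicle-only control cultures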; details: S. cerevisiae sgs1 mutant, stronger effect = higher value
Outline: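 Relative growth inhibition, referenced to vehicle, was determined in a yeast strain with a defined alteration affecting DNA damage repair or cell cycle control after compound exposure.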

[14] = NCI Yeast Anticancer Drug Screen. Data for the mlh1 rad18 strain (AID 175); details: S. cerevisiae mlh1 rad18 strain growth inhibition, stronger effect = higher value
Outline: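 In this whole-cell yeast screen, a strain with altered DNA damage repair is challenged with compound, and its growth is measured against matched vehicle-treated controls.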

[15] = NCI Yeast Anticancer Drug Screen. Data for the rad18 strain (AID 177); details: S. cerevisiae rad18 mutant growth inhibition, stronger effect = higher value
Outline: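 Screen uses a yeast strain with a defined lesion in DNA damage repair; compound effect is read as loss of growth compared to untreated vehicle cultures.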

[16] = at 5.0 µM (retest, dose inferred, filed as 0.5)
[17] = at 50.0 µM (retest, dose inferred, filed as 5.0)

Measured: growth inhibition

CC1=CC2C(C(C)C)CC1C1C(=O)OC(=O)C21 (stereo not drawn)
active: [1]; at 100.0 µM 71% | [4]; [17] 83% | [4]; at 50.0 µM 86.7% | [4]; at 100.0 µM 81% | [5]; [17] 86% | [5]; at 50.0 µM 76.5% | [6]; at 100.0 µM 78% | [10]; at 50.0 µM 70.8% | [11]; at 100.0 µM 86% | [13]; at 100.0 µM 88% | [14]; [17] 77% | [14]; at 50.0 µM 76.4%
inactive: [1]; at 1.2 µM -12% | [1]; at 3.7 µM -14% | [1]; at 11.0 µM -2% | [1]; at 33.0 µM 20% | [2]; at 1.2 µM -5% | [2]; at 3.7 µM 0% | [2]; at 11.0 µM 6% | [2]; at 33.0 µM 13% | [2]; at 100.0 µM 51% | [3]; at 1.2 µM -8% | [3]; at 3.7 µM -20% | [3]; at 11.0 µM 10% | [3]; at 33.0 µM 33% | [3]; at 100.0 µM 49% | [4]; at 1.2 µM -13% | [4]; at 3.7 µM -16% | [4]; [16] -127% | [4]; at 11.0 µM -12% | [4]; at 33.0 µM 24% | [5]; at 1.2 µM -1% | [5]; at 3.7 µM 0% | [5]; [16] -42% | [5]; at 11.0 µM -2% | [5]; at 33.0 µM 2% | [5]; at 100.0 µM 37% | [6]; at 1.2 µM -2% | [6]; at 3.7 µM 4% | [6]; at 11.0 µM 13% | [6]; at 33.0 µM 24% | [7]; [16] -60% | [7]; [17] 25% | [7]; at 50.0 µM 13.6% | [8]; at 1.2 µM -7% | [8]; at 3.7 µM -11% | [8]; at 11.0 µM -10% | [8]; at 33.0 µM -9% | [8]; at 100.0 µM 16% | [9]; [16] -53% | [9]; [17] 47% | [9]; at 50.0 µM 13.4% | [10]; at 1.2 µM -6% | [10]; at 3.7 µM -6% | [10]; [16] -71% | [10]; at 11.0 µM -9% | [10]; at 33.0 µM -6% | [10]; [17] 66% | [10]; at 100.0 µM 50% | [11]; at 1.2 µM -8% | [11]; at 3.7 µM -2% | [11]; at 11.0 µM 11% | [11]; at 33.0 µM 36% | [12]; at 1.2 µM -16% | [12]; at 3.7 µM -7% | [12]; at 11.0 µM -6% | [12]; at 33.0 µM 10% | [12]; at 100.0 µM 56% | [13]; at 1.2 µM -14% | [13]; at 3.7 µM -10% | [13]; at 11.0 µM 7% | [13]; at 33.0 µM 27% | [14]; [16] -140% | [15]; at 1.2 µM -9% | [15]; at 3.7 µM -6% | [15]; at 11.0 µM -6% | [15]; at 33.0 µM 3% | [15]; at 100.0 µM 69%
